# High-throughput results (PubChem)
# BAZ2B block = qHTS Assay for Inhibitors of BAZ2B. Bromodomain adjacent to zinc finger domain protein 2B (Homo sapiens), Q9UIF8. AlphaScreen BAZ2B-H3K14Ac peptide displacement. Potency, µM (highest dose often 114 µM), inactives show top-dose activity change, negative = inhibition, usual class: inhibitors. 360,000 tested, 4.4% active. AID 504333, 2011; note: potency is the fitted concentration of half-maximal effect; % is set by controls: 0 for no effect and ±100 for the full control effect; nearly all actives have a fitted effect of over 60% in size
# Target sequence (Q9UIF8 whole entry, looked up, the tested form may be a part): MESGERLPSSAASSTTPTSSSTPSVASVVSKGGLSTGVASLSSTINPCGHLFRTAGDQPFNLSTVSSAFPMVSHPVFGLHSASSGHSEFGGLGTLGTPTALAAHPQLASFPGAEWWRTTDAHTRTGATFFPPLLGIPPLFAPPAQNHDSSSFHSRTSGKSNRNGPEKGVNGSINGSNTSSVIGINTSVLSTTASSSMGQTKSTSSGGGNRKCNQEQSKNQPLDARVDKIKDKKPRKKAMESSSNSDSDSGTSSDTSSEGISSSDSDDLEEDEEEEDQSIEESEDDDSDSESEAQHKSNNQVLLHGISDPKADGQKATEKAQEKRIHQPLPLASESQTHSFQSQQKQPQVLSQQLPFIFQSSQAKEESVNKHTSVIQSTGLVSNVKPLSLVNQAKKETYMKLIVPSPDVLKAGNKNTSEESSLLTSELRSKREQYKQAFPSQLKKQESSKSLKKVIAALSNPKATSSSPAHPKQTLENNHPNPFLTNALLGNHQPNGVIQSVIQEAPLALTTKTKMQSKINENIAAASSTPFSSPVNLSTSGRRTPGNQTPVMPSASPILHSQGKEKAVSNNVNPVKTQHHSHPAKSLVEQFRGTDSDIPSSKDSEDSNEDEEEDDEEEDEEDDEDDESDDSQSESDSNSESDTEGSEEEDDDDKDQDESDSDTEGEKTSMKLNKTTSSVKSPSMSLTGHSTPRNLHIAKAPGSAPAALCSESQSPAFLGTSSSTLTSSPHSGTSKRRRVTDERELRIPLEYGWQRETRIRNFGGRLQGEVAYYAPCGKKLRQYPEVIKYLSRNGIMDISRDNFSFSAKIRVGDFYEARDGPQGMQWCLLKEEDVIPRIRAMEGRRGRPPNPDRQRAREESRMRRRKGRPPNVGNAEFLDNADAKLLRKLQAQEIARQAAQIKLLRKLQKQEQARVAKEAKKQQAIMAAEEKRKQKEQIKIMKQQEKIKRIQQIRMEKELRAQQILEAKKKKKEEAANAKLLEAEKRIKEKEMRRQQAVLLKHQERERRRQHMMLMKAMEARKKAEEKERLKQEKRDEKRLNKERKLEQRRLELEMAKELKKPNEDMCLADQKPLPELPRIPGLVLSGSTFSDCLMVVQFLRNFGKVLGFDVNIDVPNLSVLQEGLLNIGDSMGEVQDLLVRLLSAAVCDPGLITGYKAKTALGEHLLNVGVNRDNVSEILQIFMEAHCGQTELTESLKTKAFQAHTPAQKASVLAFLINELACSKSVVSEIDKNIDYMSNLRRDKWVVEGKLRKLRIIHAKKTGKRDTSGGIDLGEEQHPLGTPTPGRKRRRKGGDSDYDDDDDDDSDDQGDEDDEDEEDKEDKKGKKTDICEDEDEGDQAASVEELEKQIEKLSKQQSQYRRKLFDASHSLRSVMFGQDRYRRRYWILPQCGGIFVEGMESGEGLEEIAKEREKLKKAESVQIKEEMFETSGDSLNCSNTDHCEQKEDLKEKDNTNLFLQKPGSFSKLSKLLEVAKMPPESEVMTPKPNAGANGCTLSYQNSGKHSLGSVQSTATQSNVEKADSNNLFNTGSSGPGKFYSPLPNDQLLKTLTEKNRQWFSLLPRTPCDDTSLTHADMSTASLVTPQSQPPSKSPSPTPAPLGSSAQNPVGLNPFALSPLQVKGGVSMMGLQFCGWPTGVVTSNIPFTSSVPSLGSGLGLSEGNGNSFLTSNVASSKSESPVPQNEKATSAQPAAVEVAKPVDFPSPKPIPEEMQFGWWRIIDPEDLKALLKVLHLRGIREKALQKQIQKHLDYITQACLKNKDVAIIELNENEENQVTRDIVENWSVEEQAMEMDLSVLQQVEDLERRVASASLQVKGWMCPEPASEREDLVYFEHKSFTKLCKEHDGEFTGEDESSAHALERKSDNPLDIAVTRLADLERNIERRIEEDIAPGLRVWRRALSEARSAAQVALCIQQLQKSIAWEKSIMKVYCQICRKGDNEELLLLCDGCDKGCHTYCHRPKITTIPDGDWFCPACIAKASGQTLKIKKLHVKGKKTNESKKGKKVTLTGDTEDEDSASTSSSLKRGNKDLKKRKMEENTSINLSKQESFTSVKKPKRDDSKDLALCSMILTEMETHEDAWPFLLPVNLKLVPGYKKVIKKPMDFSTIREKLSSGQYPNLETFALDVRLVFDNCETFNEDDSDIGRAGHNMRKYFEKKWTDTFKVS
#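 Inhibition is scored as reduced AlphaScreen emission. The BAZ2B/b-H3(5-23)K14Ac complex (50 nM each) in PBS pH 7.4, 0.01% Tween-20 meets compound (up to 110 uM) for 30 min at RT before bead addition.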
# CtBP-E1A blk = qHTS Assay for Inhibitors of the CtBP/E1A Interaction; CtBP / adenovirus E1A interaction (AlphaScreen); AlphaScreen GST-E1A/His-CtBP binding, 1536-well; stronger effect = lower value; activity change, % (no concentration beside the values); 340,000 tested, 0.49% active; AID 651724, 2012; in the data active = activity change below about -65%; inconclusive = mostly about -30% to -63%; note: % is set by controls: 0 for no effect and ±100 for the full control effect
#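 GST-E1A and His-tagged CtBP (125 nM each as 5X stock) were preincubated with pin-transferred compound for 2 h at 37 °C in the dark, then glutathione donor and nickel acceptor beads were added for 1 h before AlphaScreen reading.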
# Six1-Eya2 blk = qHTS Assay for Inhibitors of the Six1/Eya2 Interaction | AlphaScreen GST-Six1/His-Eya2 binding, biochemical; stronger effect = lower value | activity change, % (no concentration beside the values) | 360,000 tested, 0.56% active | AID 651725, 2012; in the data active = activity change below about -65%; inconclusive = mostly about -30% to -63%; note: % is set by controls: 0 for no effect and ±100 for the full control effect
#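 AlphaScreen luminescence read after one hour at 37 °C in darkness. Pin-transferred compounds met GST-Six1 and His-Eya2 protein (5X stock 250 nM/500 nM) plus glutathione donor and Ni-chelate acceptor beads (5X, 50 ug/mL).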
# G9a inh = qHTS Assay for Inhibitors of Histone Lysine Methyltransferase G9a | Potency, µM (top dose mostly 102 µM), for the others: top-dose activity, negative = inhibition, actives largely listed as inhibitors | 350,000 tested, 8.8% active | Histone-lysine N-methyltransferase EHMT2 (Homo sapiens), Q96KQ7 | G9a H3K9 monomethylation, AlphaScreen, 2 h; note: potency is the fitted concentration of half-maximal effect; % is set by controls: 0 for no effect and ±100 for the full control effect; nearly all actives have a fitted effect of over 75% in size
#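 Chemiluminescent proximity detection of H3K9 monomethylation, read after 10 min bead incubation in the dark. Reaction: 20 nM G9a, 500 nM biotin-H3K9 peptide, 20 uM SAM cofactor, 2 h, room temperature, following 15 min enzyme-compound preincubation.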
# HP1b chromo inh = HTS for Inhibitors of HP1-beta Chromodomain Interactions with Methylated Histone Tails | 390,000 tested, 0.56% active | AID 540317, 2011 | AlphaScreen HP1-beta / biotin-H3K9me3 peptide binding | Chromobox protein homolog 1 (Homo sapiens), P83916 | Potency, µM (titrated, usually from 114 µM), inactives show at the top dose activity change, negative = inhibition, actives largely listed as inhibitors; note: potency is the fitted concentration of half-maximal effect; nearly all actives have a fitted effect of over 70% in size
#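 HP1-beta protein (50 nM final) preincubated 30 min at room temperature with biotinylated H3(1-18)K9me3 peptide (50 nM) in PBS pH 7.4, 0.01% Tween-20, then compound added for 30 min. AlphaScreen streptavidin donor/nickel chelate acceptor beads (10 ug/mL final), 30 min dark, luminescence read.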
# JMJD2A Tudor = qHTS Assay for Inhibitors of JMJD2A-Tudor Domain; Lysine-specific demethylase 4A (Homo sapiens), O75164; AlphaScreen JMJD2A-Tudor / H3K4me3 peptide binding; Potency, µM (doses to about 114 µM), inactives show top-dose activity change, negative = inhibition, hits mostly inhibitors; 390,000 tested, 4.4% active; AID 504339, 2011; note: potency is the fitted concentration of half-maximal effect; % is set by controls: 0 for no effect and ±100 for the full control effect; nearly all actives have a fitted effect of over 50% in size
# * marks the source's active call; other numbers are inactive results; ? = inconclusive; . = no result shown; [ ] = another dose, or the depositor's remark. Hits are enriched below; roughly 10% of the tested compounds scored in any of these assays. Unless noted, calls come from the whole dose curve; as a rule, active = well fitted inhibition curve with a large enough effect; inconclusive = small, poorly fitted or top-dose-only effect; inactive = no such curve, though single readings can be large or run the other way.
SMILES,BAZ2B block,CtBP-E1A blk,Six1-Eya2 blk,G9a inh,HP1b chromo inh,JMJD2A Tudor
CC(NC(=O)c1ccc(F)cc1)C(=O)NC1=NCCS1 (configuration not stated),5.4%,-0.9,-1.2,9.6%,14.5%,?
COc1ccc(CCN2C(=NC(C)=O)SC3CS(=O)(=O)CC32)cc1OC (configuration not stated),-11.2%,2.3,4.1,1.8%,31.5%,2.8%
O=C(COc1ccccc1[N+](=O)[O-])N1CCC(c2nc3ccccc3o2)CC1,-14.8%,.,.,8.7%[59 µM],29.9%,-2.3%
C/C(=N\NC(=O)c1ccc(CN2CCc3ccccc3C2)cc1)c1ccccc1O,2.82µM*,-21.6,-25.8,18.0%,25.3%,?
CCC1CCC(N2CCN(c3ccc([N+](=O)[O-])cc3)CC2)CC1 (configuration not stated),70.8µM*,?,-25.0,.,-0.6%,?
O=C(Nc1ccccc1N1CCCC1)c1ccc2c(c1)OCO2,-39.0%,-9.9,-3.2,44.7µM*,21.8%,-16.8%[57.1 µM]
Cc1ccc(C(=O)NC(=S)/C=C2\N(C)c3ccccc3C2(C)C)cc1,12.6µM*,-81.1*,-75.4*,14.1µM*,12.6µM*,22.4µM*
COC(=O)c1c(CSc2ccc(C)c(C)c2)noc1C(=O)NCc1ccc(OC)cc1,5.0%,9.7,36.2,16.2%[59 µM],101.7%,12.0%
CC1CCCCC1NC(=O)CN1CCN(S(=O)(=O)c2ccc(Br)s2)CC1 (configuration not stated),4.1%,-6.1,4.6,6.3%[2.33 µM],16.6%,-11.3%
COc1ccc(CCN2C(=O)CN(C3CCC(C)CC3)C(=O)C2c2ccc(OC(C)C)c(OC)c2)cc1OC (configuration not stated),-17.8%,.,.,-25.1%[59 µM],33.1%,-26.5%
Cc1cccc(C)c1NC(=O)C(C1CC1)n1c(=O)c(-c2cc3ccccc3[nH]2)nc2ccccc21 (configuration not stated),.,40.1,64.5,.,.,.
CC1=C(Nc2ccc(C(=O)O)cc2)C(=O)c2ccccc2C1=O,44.7µM*,-18.4,-14.9,?,-14.7%,?
COc1ccc(N2CCN(C(=O)C(C)(C)Oc3ccc(Cl)cc3)CC2)cc1,39.8µM*,?,?,7.94µM*,?,50.1µM*
COc1ccc(N2CCN(C(=O)C3CCN(S(=O)(=O)c4cccc5nonc45)CC3)CC2)cc1,79.4µM*,.,.,?,1.9%,-30.7%
COc1cccc2cc(-c3n[nH]c(=S)n3C)oc12,-27.6%,4.1,-1.1,7.08µM*,-12.1%,7.94µM*
C/C(=N\Nc1ccc(S(=O)(=O)Nc2ccc(Cl)cc2)cc1[N+](=O)[O-])c1ccc(N2CCOCC2)cc1,7.94µM*,-18.5,-17.9,8.91µM*,?,5.01µM*
COc1ccc(S(=O)(=O)NCCCn2ccnc2)cc1Cl,-34.5%,-0.7,0.2,?,42.5%,-12.5%
CCn1nc(C)cc1C(=O)N(C)C1CCCN(Cc2ccccc2F)C1 (configuration not stated),0.7%,10.8,0.8,86.4%,42.9%,-11.7%
CCCNc1ncc2c(=O)[nH][nH]c(=O)c2n1,.,-25.0,-28.3,.,3.5%,20µM*
CCN1CC=C2C(C1)C(c1ccc(Cl)s1)C(C#N)=C(N)C2(C#N)C#N (configuration not stated),.,-5.4,-6.0,-23.1%[59 µM],11.3%,-28.7%
CCCCN(Cc1ccco1)C(=O)C1CCCN(c2ncnc3c2nc2n3CCCCC2)C1 (configuration not stated),?,-13.6,-15.5,79.4µM*,36.8%,?
CCCOc1ccc(C2C(C(=O)c3ccc(C)o3)=C(O)C(=O)N2CCN2CCOCC2)cc1OC (configuration not stated),3.5%,1.5,-0.3,?,14.5%,22.4µM*
Cc1cc2ccc(C)c(C)c2nc1SCC(=O)c1cccs1,28.2%,29.6,18.1,97.1%[59 µM],86.0%,20.1%
C=C1CCN(C(CC(C)C)C(=O)Nc2ccc(OC)cc2)S(=O)(=O)c2ccccc21 (configuration not stated),.,.,.,.,24.6%,-14.5%
Cc1ccc(-c2nc3ccccc3c(=O)n2O)cc1,?,5.4,-4.5,31.6µM*,18.3%,35.5µM*
SMILES,BAZ2B block,CtBP-E1A blk,Six1-Eya2 blk,G9a inh,HP1b chromo inh,JMJD2A Tudor
NS(=O)(=O)c1ccc(CNC(=S)Nc2ccc(Cl)c(Cl)c2)cc1,-12.0%,-1.7,-0.4,44.7µM*,-0.8%,-16.8%
CSC1=NC(=O)/C(=C/c2ccc(SC)cc2)S1,-15.0%,-1.6,-0.7,-27.5%,18.7%,-20.7%
CCCCCCCC(=O)O,.,7.3,2.4,23.2%[59 µM],37.3%,-4.8%
CCC(C)NC(=O)COc1ccccc1[N+](=O)[O-] (configuration not stated),-1.7%,-3.7,1.6,6.0%[59 µM],30.0%,-8.6%
COc1ccc(CCNc2ccc([N+](=O)[O-])cn2)cc1,-10.2%,-28.8,-5.1,.,4.1%,-20.3%
CCCc1cc(N2CCN(c3cc(Cl)ccc3C)CC2)n2cnnc2n1,-24.3%,.,.,9.9%[59 µM],48.1%,-24.8%
CCC(=O)N(Cc1cc2ccccc2[nH]c1=O)c1ccccc1OC,3.0%,6.1,13.2,-5.5%[0.501 µM],43.8%,-2.7%
O=C(c1cc(COc2ccc(F)cc2F)on1)N1CCSCC1,-31.2%,4.5,-4.6,8.5%,46.5%,6.2%
CCOc1cccc2sc(N(CCN(C)C)C(=O)c3cc4ccccc4cc3OC)nc12,?,?,?,39.8µM*,-20.4%,44.7µM*
CCN(c1ccccc1)S(=O)(=O)c1ccc(Cl)c(NC(=O)COC(=O)c2cc(O)c3ccccc3c2O)c1,50.1µM*,.,.,?,.,.
COc1ccccc1NCC(O)Cn1c2ccccc2c2ccccc21 (configuration not stated),39.8µM*,-29.6,?,?,?,39.8µM*
Cc1ccc2nc(CCl)[n+]([O-])c(-c3ccccc3)c2c1,-31.8%,11.8,-0.6,?,8.9%,17.8µM*
CCOc1ccccc1-n1c(N)c(C(N)=O)sc1=S,-37.4%,-1.5,-1.6,35.5µM*,-33.7%,-19.3%
c1cn(CCCNC2=NCCCCC2)cn1,50.1µM*,0.0,-3.5,-1.8%,27.2%,-27.8%
